Results reported in PubChem BioAssay AID1159580 (chemical genetic matrix, 2015).
Out of some 5,500 compounds screened, about 2,000 (36%) were called active. Not shown: some 18% with an inconclusive outcome. No stated cut-off is given here; in the data, active means normalized growth mostly below about 0.91 (no sharp cut-off); inconclusive means no clear call, values can overlap the other calls; inactive means mostly above about 0.92. This is one part of the list.

Assay: chemical genetic growth profiling, strain panel (AID 1159580);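 further: tested at 20 µM; growth read once vehicle control cultures reached saturation at 30 °C; 1 = growth at the plate median or of vehicle wells; lower values mean less growth of the strain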
Conditions: growth OD
[1] = S. cerevisiae deletion strains, locus YAL013W, strain DEP1, active compounds read low
[2] = S. cerevisiae deletion strains, locus YBR229C, strain ROT2, active compounds read low
[3] = S. cerevisiae deletion strains, locus YDL101C, strain DUN1, active compounds read low
[4] = S. cerevisiae deletion strains, locus YDR150W, strain NUM1, active compounds read low
[5] = S. cerevisiae deletion strains, locus YEL061C, strain CIN8, active compounds read low
[6] = S. cerevisiae deletion strains, locus YGR078C, strain PAC10, active compounds read low
[7] = S. cerevisiae deletion strains, locus YHR030C, strain SLT2, active compounds read low
[8] = S. cerevisiae deletion strains, locus YJR043C, strain POL32, active compounds read low
[9] = S. cerevisiae deletion strains, locus YJR075W, strain HOC1, active compounds read low
[10] = S. cerevisiae deletion strains, locus YKL190W, strain CNB1, active compounds read low
[11] = S. cerevisiae deletion strains, locus YLR039C, strain RIC1, active compounds read low
[12] = S. cerevisiae deletion strains, locus YLR262C, strain YPT6, active compounds read low
[13] = S. cerevisiae deletion strains, locus YMR263W, strain SAP30, active compounds read low
[14] = S. cerevisiae deletion strains, locus YMR307W, strain GAS1, active compounds read low
[15] = S. cerevisiae deletion strains, locus YNL153C, strain GIM3, active compounds read low
[16] = S. cerevisiae deletion strains, locus YNL322C, strain KRE1, active compounds read low
[17] = S. cerevisiae deletion strains, locus YOL006C, strain TOP1, active compounds read low
[18] = S. cerevisiae deletion strains, locus YPL055C, strain LGE1, active compounds read low
[19] = S. cerevisiae deletion strains, locus YPL241C, strain CIN2, active compounds read low

Measured: normalized growth

O=C(O)c1nccnc1C(=O)O
inactive: [1] 0.993 | [2] 0.991 | [3] 0.988 | [4] 0.924 | [5] 0.994 | [6] 1 | [7] 1.02 | S. cerevisiae deletion strains, locus YHR087W, strain rtc3, active compounds read low 1.02 | [8] 0.972 | [9] 0.988 | [10] 1.01 | [11] 1.01 | S. cerevisiae deletion strains, locus YLR058C, strain SHM2 (second series), active compounds read low 1.01 | S. cerevisiae deletion strains, locus YLR085C, strain ARP6, active compounds read low 1.01 | [12] 1.03 | S. cerevisiae deletion strains, locus YML094W, strain GIM5, active compounds read low 1.01 | S. cerevisiae deletion strains, locus YMR219W, strain ESC1, active compounds read low 1.01 | [13] 0.991 | [14] 0.992 | [15] 1 | S. cerevisiae deletion strains, locus YNL298W, strain CLA4 (second series), active compounds read low 1.01 | [16] 1.01 | S. cerevisiae deletion strains, locus YNR030W, strain Alg12, active compounds read low 1.05 | [17] 1.06 | [18] 0.951 | [19] 1.01 | S. cerevisiae deletion strains, locus YPR135W, strain CTF4, active compounds read low 1.05

COP(=O)(OC)OC(Br)C(Cl)(Cl)Br (stereo not drawn)
inactive: [1] 0.966 | S. cerevisiae deletion strains, locus YBR021W, strain FUR4, active compounds read low 1.04 | [2] 0.947 | S. cerevisiae deletion strains, locus YCL029C, strain bik1, active compounds read low 0.997 | S. cerevisiae deletion strains, locus YDL035C, strain GPR1, active compounds read low 0.984 | S. cerevisiae deletion strains, locus YDL074C, strain BRE1, active compounds read low 0.961 | [3] 0.988 | S. cerevisiae deletion strains, locus YDL134C, strain PPH21, active compounds read low 0.994 | S. cerevisiae deletion strains, locus YDL185W, strain tfp1, active compounds read low 0.989 | S. cerevisiae deletion strains, locus YDL192W, strain arf1, active compounds read low 1 | S. cerevisiae deletion strains, locus YDR101C, strain arx1, active compounds read low 0.999 | [4] 0.984 | S. cerevisiae deletion strains, locus YDR162C, strain NBP2, active compounds read low 0.988 | S. cerevisiae deletion strains, locus YDR318W, strain mcm21, active compounds read low 1 | S. cerevisiae deletion strains, locus YDR388W, active compounds read low 1.01 | S. cerevisiae deletion strains, locus YDR502C, strain sam2, active compounds read low 1 | [5] 0.993 | S. cerevisiae deletion strains, locus YER110C, active compounds read low 0.993 | S. cerevisiae deletion strains, locus YER155C, strain BEM2, active compounds read low 1 | S. cerevisiae deletion strains, locus YER167W, strain BCK2, active compounds read low 0.981 | S. cerevisiae deletion strains, locus YGL078C, strain dbp3, active compounds read low 1.01 | S. cerevisiae deletion strains, locus YGL086W, strain mad1, active compounds read low 0.989 | S. cerevisiae deletion strains, locus YGL248W, strain PDE1, active compounds read low 0.968 | [6] 0.987 | S. cerevisiae deletion strains, locus YGR135W, strain pre9, active compounds read low 1.01 | S. cerevisiae deletion strains, locus YGR229C, strain SMI1, active compounds read low 0.996 | S. cerevisiae deletion strains, locus YGR252W, strain gcn5, active compounds read low 1.06 | [7] 1.01 | S. cerevisiae deletion strains, locus YHR079C, strain IRE1 (second series), active compounds read low 0.995 | S. cerevisiae deletion strains, locus YHR094C, strain hxt1, active compounds read low 1.01 | S. cerevisiae deletion strains, locus YHR129C, strain ARP1, active compounds read low 0.969 | S. cerevisiae deletion strains, locus YHR200W, strain rpn10, active compounds read low 0.997 | S. cerevisiae deletion strains, locus YIL066C, strain RNR3, active compounds read low 0.984 | S. cerevisiae deletion strains, locus YIL073C, strain SPO22, active compounds read low 1.06 | S. cerevisiae deletion strains, locus YIL125W, strain kgd1, active compounds read low 1 | S. cerevisiae deletion strains, locus YIR030C, strain dcg1, active compounds read low 1.01 | S. cerevisiae deletion strains, locus YJL095W, strain BCK1, active compounds read low 1 | S. cerevisiae deletion strains, locus YJL134W, strain LCB3, active compounds read low 0.994 | S. cerevisiae deletion strains, locus YJL168C, strain set2, active compounds read low 0.997 | S. cerevisiae deletion strains, locus YJL187C, strain SWE1 (second series), active compounds read low 0.965 | [8] 0.999 | [9] 0.964 | S. cerevisiae deletion strains, locus YKL009W, strain mrt4, active compounds read low 0.948 | S. cerevisiae deletion strains, locus YKL068W, active compounds read low 0.995 | S. cerevisiae deletion strains, locus YKL085W, strain MDH1 (second series), active compounds read low 1.01 | S. cerevisiae deletion strains, locus YKL085W, strain MDH1, active compounds read low 1.01 | [10] 0.997 | S. cerevisiae deletion strains, locus YKR001C, strain vps1, active compounds read low 1.01 | [11] 0.997 | S. cerevisiae deletion strains, locus YLR058C, strain SHM2, active compounds read low 0.979 | S. cerevisiae deletion strains, locus YLR102C, strain apc9, active compounds read low 0.994 | [12] 0.99 | S. cerevisiae deletion strains, locus YLR268W, strain sec22, active compounds read low 1.01 | S. cerevisiae deletion strains, locus YLR330W, strain CHS5, active compounds read low 0.988 | S. cerevisiae deletion strains, locus YLR342W, strain FKS1 (second series), active compounds read low 0.98 | S. cerevisiae deletion strains, locus YLR371W, strain rom2, active compounds read low 0.999 | S. cerevisiae deletion strains, locus YLR418C, strain cdc73, active compounds read low 0.987 | S. cerevisiae deletion strains, locus YML016C, strain PPZ1, active compounds read low 0.989 | S. cerevisiae deletion strains, locus YML032C, strain rad52, active compounds read low 1.01 | S. cerevisiae deletion strains, locus YML124C, strain tub3, active compounds read low 1.01 | S. cerevisiae deletion strains, locus YMR078C, strain ctf18, active compounds read low 1.02 | S. cerevisiae deletion strains, locus YMR223W, strain ubp8, active compounds read low 1 | [13] 0.989 | [14] 1.02 | S. cerevisiae deletion strains, locus YNL067W, strain RPL9B, active compounds read low 0.974 | S. cerevisiae deletion strains, locus YNL128W, strain TEP1, active compounds read low 0.957 | [15] 0.971 | S. cerevisiae deletion strains, locus YNL233W, strain BNI4, active compounds read low 0.978 | S. cerevisiae deletion strains, locus YNL250W, strain rad50, active compounds read low 0.999 | S. cerevisiae deletion strains, locus YNL271C, strain bni1, active compounds read low 1.01 | S. cerevisiae deletion strains, locus YNL298W, strain CLA4, active compounds read low 1.01 | S. cerevisiae deletion strains, locus YNL307C, strain MCK1, active compounds read low 1.02 | [16] 0.987 | S. cerevisiae deletion strains, locus YNR052C, strain pop2, active compounds read low 1.01 | [17] 1.04 | S. cerevisiae deletion strains, locus YOL012C, strain htz1 1.23 | S. cerevisiae deletion strains, locus YOL147C, strain pex11, active compounds read low 1.01 | S. cerevisiae deletion strains, locus YOR061W, strain CKA2, active compounds read low 0.973 | S. cerevisiae deletion strains, locus YOR069W, strain VPS5, active compounds read low 0.998 | S. cerevisiae deletion strains, locus YOR136W, strain idh2, active compounds read low 1 | S. cerevisiae deletion strains, locus YOR144C, strain elg1, active compounds read low 1 | S. cerevisiae deletion strains, locus YOR184W, strain ser1, active compounds read low 1.01 | S. cerevisiae deletion strains, locus YOR316C, strain cot1, active compounds read low 0.992 | [18] 0.99 | [19] 0.998 | S. cerevisiae deletion strains, locus YPR119W, strain clb2, active compounds read low 1.01 | S. cerevisiae deletion strains, locus YPR141C, strain kar3, active compounds read low 0.993 | S. cerevisiae deletion strains, locus YPR163C, strain tif3, active compounds read low 1 | S. cerevisiae deletion strains, locus YPR167C, strain met16, active compounds read low 0.99 | S. cerevisiae deletion strains, strain wtn01, active compounds read low 1 | S. cerevisiae strains, strain wild type, active compounds read low 0.994
